Compound activity from PubChem BioAssay.
Hits are enriched below; roughly 5.4% of the tested compounds scored in any of these assays.
CSC inhib – blocks cancer stem cells. cancer stem cell-like cells viability, luminescence. inhibition, % at 7.5 µM. 1.1% of 300,000 active. AID 2717; in the data active means inhibition above about 75%; inconclusive means no clear call, values can overlap the other calls; tested in HMLE shEcad cells
Mdm2-MdmX inh – disrupts the human Mdm2-MdmX interaction; O15151+Q00987; SaOS-2 split-luciferase Mdm2/MdmX complementation, luminescence; inhibition, % at 8 µM; 3% of 330,000 active; AID 485346;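 active means inhibition of at least 50% at 8 µM in the primary screen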
Beta cell apopt – beta cell apoptosis inhibition | INS-1E cytokine-induced death, ATP luminescence, 48 h; percent of positive-control rescue, neutral wells zero | 0.8% of 300,000 active | protection from apoptosis, % (concentration not given with the values) | AID 435005;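 active means Every replicate reaches about 75%, or at least half do and their mean reaches it too, limit read from the data; inconclusive means At least half of replicates reach the limit but their mean does not; inactive means Under half of replicates reach the limit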;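 further: 0% = cytokine-treated negative control wells and 100% = positive control rescue; higher means more ATP so stronger rescue from cytokine killing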
MPTP inh – inhibitors of mitochondrial permeability transition pore | isolated mouse mitochondria, Ca2+ swelling absorbance, 30 min | inhibition, % at 10 µM | 1.4% of 360,000 active | AID 602449;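 active means inhibition of 50% or more, scaled per plate between neutral and stimulator controls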;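 further: 0% = DMSO wells given calcium and 100% = 1 mM EGTA wells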
Calb FLC – affects C. albicans growth with fluconazole; C. albicans CaCi-2 (fluconazole-resistant clinical isolate) + fluconazole, Alamar Blue growth, 48 h; growth inhibition, % (concentration not given with the values); 0.57% of 300,000 active;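 active means growth inhibition above about 58% in most replicates, limit read from the data, passing the limit was not always enough; inconclusive means exactly half the replicates above a set limit; inactive means most replicates below a set limit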;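 further: all wells also contain fluconazole at 8 µg/ml as a sub-toxic cotreatment; 0% = median of DMSO wells and 100% = median of geldanamycin control wells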
SKKanGAS inh – SKKanGAS growth inhibition; S. pyogenes SKKanGAS, kanamycin growth, BacTiter-Glo, 6 h; 1.3% of 300,000 active; inhibition, % at 7.5 µM; AID 1662;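 active means mean replicate score, as percent of positive control median, at least 50; inconclusive means mean below 50 but one replicate at or above 50; inactive means mean and every replicate below 50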;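 further: strain carries kanamycin resistance gene driven by streptokinase promoter and grows in 40 µg/ml kanamycin; loss of luminescence reflects streptokinase promoter inhibition or plain growth inhibition; 0% = median of DMSO wells and 100% = positive control at its reference dose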
Mdm2-MdmX conf – human Mdm2/MdmX binding inhibition, confirmed | luminescent assay | shares compounds with Mdm2-MdmX inh | 55% of 10,000 active | AID 489028 | inhibition, % at 8 µM; in the data active means inhibition above about 40%
Full FLuc ctr – counter-screen for Mdm2/MdmX inhibitors: full-length luciferase; shares compounds with Mdm2-MdmX inh; SaOS-2 full-length luciferase counterscreen, luminescence; inhibition, % at 8 µM; 77% of 6,200 active; AID 504607;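 active means mean inhibition at 8 µM reaching about 37%, which flags the compound as non-specific, limit read from the data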;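 further: p53-null SaOS-2 cells with luciferase driven by a doxycycline-inducible promoter; compound on cells about two nights before reading with doxycycline added after day one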
* hit, by the source's call; ? = inconclusive; . = no result given.

SMILES | CSC inhib | Mdm2-MdmX inh | Beta cell apopt | MPTP inh | Calb FLC | SKKanGAS inh | Mdm2-MdmX conf | Full FLuc ctr
COc1ccc2[nH]c(C)c(CCNC(=S)Nc3cccc(C)c3)c2c1 | -7 | 46 | . | -1 | -4 | 6 | . | .
CSc1ccccc1OCc1cc(C(=O)NCCC2=CCCCC2)no1 | 2 | 52* | -7 | 1 | -2 | 0 | 8 | .
Cc1cc2nc(CCN3CCOCC3)n(S(=O)(=O)c3ccc(C(C)(C)C)cc3)c2cc1C | 55 | 52* | -5 | 1 | -14 | 15 | 25 | .
O=C(Nc1nc(-c2ccccn2)cs1)c1cc(S(=O)(=O)N2CCOCC2)ccc1F | . | 53* | . | -1 | . | . | 29 | .
O=C(O)CN1C(=O)C=CC1=O | . | . | . | -1 | . | . | . | .
Cc1cccc(SC2CCN(Cc3nc(CC4CC4)no3)CC2)c1 | 7 | -11 | -6 | 1 | -2 | 4 | . | .
Cc1ccc(-c2nnn(CC(=O)N(CC(=O)NC3CCCC3)c3ccc(F)c(Cl)c3)n2)o1 | . | 60* | 9 | 1 | 0 | 8 | 15 | .
COc1ccc(NC(=O)Nc2ccc3c(c2)N(C)C(=O)CS3)cc1OC | -14 | 35 | 1 | -1 | -6 | 12 | . | .
CCOc1cc(S(=O)(=O)n2ccc(C)n2)ccc1Br | 5 | 81* | . | -2 | -25 | -10 | -2 | .
COc1ccccc1C(CNC(=O)C1COc2ccccc2O1)N1CCCC1 (configuration not stated) | . | -37 | -2 | 0 | . | . | . | .
O=C(Nc1ccccc1)NN(C(=O)CCl)c1ccccc1 | ? | 100* | -41 | -1 | -1 | -3 | 76* | 58*
CC(C)Cc1ccc(C(C)C(=O)Nc2nccs2)cc1 (configuration not stated) | 2 | 23 | 11 | 1 | -19 | 1 | . | .
Clc1cc(Cl)c(Cl)c(Cl)c1Cl | 3 | 14 | 5 | 1 | . | . | . | .
O=C(COc1ccc(Cl)cc1Cl)N1CCCN(C(=O)COc2ccc(Cl)cc2Cl)CC1 | 38 | 59* | 17 | 1 | 93* | 30 | 21 | .
CCC(C)NC(=O)/C=C/c1cccs1 (configuration not stated) | 7 | -31 | 2 | -4 | -3 | 1 | . | .
O=C(Nc1ccccc1F)Nc1ccccc1F | 11 | -47 | 11 | 1 | -27 | -5 | . | .
COc1ccccc1C(=O)NNC(=O)c1ccccc1 | -5 | -55 | . | 0 | 0 | -3 | . | .
CC1CC(C)CN(S(=O)(=O)c2ccc(NC(=O)c3ccc(=O)[nH]c3)cc2)C1 (configuration not stated) | 42 | 59* | 19 | 0 | . | . | 51* | 74*
CC(C)c1ccc(C2C3=C(COC3=O)Nc3cc4c(cc32)OCO4)cc1 (configuration not stated) | 46 | 76* | 33 | 1 | -16 | 8 | 62* | 94*
O=C(Nc1ccc(Cl)cc1)c1nc[nH]c1C(=O)NCCCCNC(=O)c1[nH]cnc1C(=O)Nc1ccc(Cl)cc1 | 68 | 99* | 7 | 0 | . | . | 73* | 69*
COc1ccc(-c2nc(CN3CCC(C(=O)NC4CCN(Cc5ccccc5)CC4)CC3)c(C)o2)cc1OC | -12 | 80* | 10 | 0 | -28 | -2 | 49* | 55*
CCCOc1ccc(F)cc1-c1cc(C(=O)NCc2ccccc2)[nH]n1 | . | . | . | 0 | . | . | . | .
COc1cc(C(=O)OCC(=O)NC(=O)NCc2ccccc2)ccc1OC(F)F | . | -6 | -7 | 0 | . | . | . | .
CCCNC(=O)c1ccc2c(=O)c(O)c(-c3cccc(Br)c3)[nH]c2c1 | 125* | 53* | 98* | 3 | 114* | 0 | 70* | 31
Cc1ccc(OCC(=O)Nc2ccc(Cl)cc2)c(-n2nc3ccccc3n2)c1 | 17 | 78* | 47 | 3 | -5 | -4 | 72* | 81*
SMILES | CSC inhib | Mdm2-MdmX inh | Beta cell apopt | MPTP inh | Calb FLC | SKKanGAS inh | Mdm2-MdmX conf | Full FLuc ctr
Cc1nn(Cc2ccccc2)c(C)c1NC(=O)Cn1nc([N+](=O)[O-])c(Cl)c1C | -12 | 2 | -8 | 0 | -14 | -2 | . | .
COc1cccc(C(=O)Oc2ccc3c(C)cc(=O)oc3c2C(C)=O)c1 | -5 | 34 | 2 | -1 | -2 | 9 | . | .
CC1CCCN(c2nc(NCc3ccco3)nc(N)c2[N+](=O)[O-])C1 (configuration not stated) | . | -1 | -5 | 5 | -5 | 5 | . | .
Cc1cc(C(=O)CN2C(=O)C3CC=CCC3C2=O)c(C)n1-c1ccccc1 (configuration not stated) | -4 | 0 | 2 | 4 | -1 | -11 | . | .
CN(C)CCCNC(=O)C[C@H]1C[C@H](C(=O)N2CCCCC2)[C@@]2(CCc3ccccc3)c3[nH]c4cc(CCC(=O)N(C)C)ccc4c3CCN2C1=O | . | 27 | . | 0 | . | . | . | .
COc1cccc(/C=N/NC(=O)c2nc(-c3ccccc3)cc(-c3ccccc3)n2)c1O | 46 | 51* | 8 | 5 | 114* | 29 | 20 | .
CCCOc1ccccc1NC(=O)Nc1ccccc1Cl | -8 | 12 | 4 | 14 | 14 | 2 | . | .
CC(=O)c1c(C)oc2ccc(N(C(C)=O)S(=O)(=O)c3ccc(F)cc3C)cc12 | 1 | 28 | 8 | 2 | 4 | 13 | . | .
Cc1cccc2c1-c1sc(C(=O)NCCCN3CCC(C)CC3)cc1CO2 | 16 | 57* | 4 | 12 | 0 | 5 | 15 | .
COC(=O)c1c(-c2ccc(OC)cc2)oc2ccc(-c3ccc(OC)nc3)cc12 | 28 | 82* | 16 | 2 | 7 | 8 | 57* | 45*
CNC(=O)c1c(NC(=O)c2cc(-c3cc(C)c(C)cc3O)n[nH]2)sc2c1CCCC2 | 15 | 50* | 9 | . | 2 | -3 | -3 | .
NC(=O)c1nn(-c2ccccc2)nc1NC(=O)Cn1nnc(-c2ccccc2)n1 | 1 | 61* | -4 | 0 | -5 | -2 | -6 | .
COc1ccc(CNC(=O)C(c2ccco2)N(C(=O)CNS(=O)(=O)c2ccccc2)c2ccccc2C)cc1 (configuration not stated) | . | 21 | 9 | -1 | 3 | 3 | . | .
COc1cc(C(=O)NCC(c2ccccc2)N(C)C)ccc1OCC(=O)N1CCOCC1 (configuration not stated) | -12 | 20 | -4 | -2 | 40 | 0 | . | .
COc1ccc(OCc2cccc(C(=O)Nc3cc(C)on3)c2)cc1 | 6 | 50 | 6 | 3 | ? | -5 | 37 | .
